PubChem BioAssay (EPA / NIEHS)
Inconclusive results are not listed. Calls of active or inactive are those of the source. Rule for the calls: active = hit-call score of the fitted dose curve at least 0.9, where 1 is the maximum; inconclusive = response in the unintended direction; inactive = score below 0.9. Peptide text beside a SMILES is read from it.

Test: ACEA_AR_agonist_AUC_viability: ACEA Biosciences xCELLigence Real-Time Cell Analysis on Androgen Receptor Agonism for Viability (AID 2283775);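 for AC50: viability read 80 hours after compound addition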
In short: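 Read-out is area under the impedance curve at 80 h post-dose in 22Rv1 cells, with DMSO as baseline and signal loss taken as reduced viability. Compounds ran in duplicate from 100 uM final.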

SMILES	outcome	AC50
COC(=O)[C@H](Cc1ccccc1)NC(=O)[C@@H](N)CC(=O)O (H-Asp-Phe-OMe)	inactive	
O=C(O)CC(C(=O)O)S(=O)(=O)O (stereo not given)	inactive	
CC(=O)OCc1ccccc1	inactive	
C=C1C[C@H]2[C@@H]3C=C(C)C4=CC(=O)CC[C@]4(C)[C@H]3CC[C@]2(C)[C@@]1(OC(C)=O)C(C)=O	inactive	
CCCCCCCCC(CO)CCCCCC (stereo not given)	inactive	
CCCCCCCCCC(C)=O	inactive	
CO[Si](C)(C)OC	inactive	
CCCCCCC=O	inactive	
CCCCNS(=O)(=O)c1ccccc1	inactive	
CCCCOCCOC(=O)COc1ccc(Cl)cc1Cl	inactive	
CCC(C)(O)CCCC(C)C (stereo not given)	inactive	
CC(C)(C)N	inactive	
CCc1cccc(C)c1N	inactive	
CC(=O)OC1CCCCC1C(C)(C)C (stereo not given)	inactive	
CC(C)(C)C1CCC(=O)CC1	inactive	
CCCCCCCCCCCC(=O)N(C)CC(=O)O	inactive	
CCCCC(=O)O	inactive	
Oc1ccc(-c2ccccc2)c(Cl)c1	inactive	
CCCCc1ccc(Cl)cc1	inactive	
O=C(Nc1ccccc1)c1cc(Cl)ccc1O		14.3 µM (active)
